± gives the standard deviation.
test system: MILI (PIWIL2) piRISC loaded with L1MC piRNA (26 nt); test: pre-steady-state target cleavage rate (min^-1); guide: L1MC piRNA 5'p-UAACUAAAUACUAUGCAAGCUGUAGG; MIWI and MILI are mouse PIWI proteins and EfPiwi is from a freshwater sponge; tags in brackets are library labels; higher = faster piRNA-guided slicing of the target; conditions: auxiliary factor: 500 nM mouse GTSF1
Procedure, shortened: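 In Cleave-'n-Seq, a transcribed, DNA-blocked target RNA library (0.1 nM) was combined with 1 nM active affinity-purified piRISC bearing one synthetic guide, with or without 500 nM GTSF1 partner protein. Reactions ran in HEPES–potassium acetate buffer at 33 °C for 0–8 or 0–960 min. Uncleaved targets were sequenced and normalised to depth and to weakly complementary targets, three trials were pooled, and k3 was capped at 0.0001 min^-1. The pre-steady-state cleavage rate was obtained by fitting a burst-and-steady-state model.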

Sequence | pre-steady-state target cleavage rate
UCCUGGAUGUGCUUGCAUUGUAUUUUGUUA | 0.0555 ± 0.015
UCCUGGAUGUCCUUGCAAAGUAUUUACUUA | 0.0234 ± 0.0076
UCCUGGAUGUCGAAGCAUAGUAUUUCAGUUA | 0.0176 ± 0.0068
UCCUGGAUGUCGAUGCAUAGUAUUUUCUUA | 0.011 ± 0.006
UCCUGGAUGUGCUUGCAUAGAAUUUAGUAA | 0.00482 ± 0.0043
UCCUGGAUCACCUUGCAUAGUAUUUAGAAA | 0.22 ± 0.051
UCCUGGAACAGCUUGCAUAGUAAUUACAAA | 0.0522 ± 0.019
UCCUGGAUGUCGAAUCAUAGUAUUUAGUUA | 0.00554 ± 0.0026
UCCUCCUACACGAUGCAUAGUAUUUACAAA | 0.122 ± 0.021
UCCUGGAUGUGCUUCGAUAGUAUUUAGUUA | 0.0415 ± 0.0078
UCCUGGAACUCGUUGCAUAGUAUUUACAAA | 0.0537 ± 0.013
UCCUGGAACAGCUUGCAAAGUAUUUUGUUA | 0.0942 ± 0.021
UCCUGGAUGUGCUUGCAUACUAUUUAGUAA | 0.00943 ± 0.0038
UCCUGGAUGUCGAUGCAUAGUAUUUAUUA | 0.00695 ± 0.0047
UCCUGGAUGUGCAUGCAUAGAAUUUAGUUA | 0.00714 ± 0.0044
UCCUGGAUGUGCUUGCAUAGUAUUUCAGUUA | 0.0278 ± 0.01
UCCUCCUACAGCUUGCUAUGUAUUUAGAAA | 0.00902 ± 0.0042
UCCUCCUACUCGUUGCAUAGUAUUUUCAAA | 0.0494 ± 0.013

Sequence | pre-steady-state target cleavage rate
UCCUCCUACAGCUUGGUAAGUAUUUAGUAA | 0.155 ± 0.025
UCCUGCUACAGCUUGCAUGAGUAUUUAGUUA | 0.0058 ± 0.0041
UCCUGGAACAGCUUGCUAAGUAUUUAGUAA | 0.0296 ± 0.01
UCCUGGAUCAGCUUGCAUAGAAUUUACUUA | 0.021 ± 0.0075
UCCUGGAUGUCCUUGCAUAGUUAAUAGUUA | 0.00959 ± 0.0043
UCCUGGAUGUCGAAGCAUAGUAUUUCGUUA | 0.00855 ± 0.0046
UCCUGGAUGACCUUGCAUAGAAUUUAGUUA | 0.023 ± 0.012
UCCUGGAUCAGCUUGCAUAGUAUAAUGUUA | 0.116 ± 0.013
UCCUGGAUGUCCUUGCAUACUAAUUAGUUA | 0.00561 ± 0.0042
UCCUGGAACAGCAUGCAUAGUAUUUAGAAA | 0.196 ± 0.025
UCCUGGAUGUCGAACCAUAGUUAAUAGUUA | < 0.0001
UCCUGGAACAGCUUGGAUAGUAUUUACUUA | 0.0413 ± 0.012
UCCUGGAUGAGCUUGCAUAGAAUUUAGUUA | 0.0653 ± 0.017
UCCUGGUACAGCUUGCUUAGUAUUUUCAAA | 0.0244 ± 0.0078
UCCUCCUACAGCUUGCAAUCUAUUUAGAAA | 0.0218 ± 0.007
UCCUGGAUCAGCUUGCAUAGUUUUUACAAA | 0.012 ± 0.0052
UCCUGCUUGUGCUUGCAUAGUAUUUUCAAA | 0.00521 ± 0.0042
UCCUCCUACAGCUUGCUAUGUAUUUAGUAA | 0.021 ± 0.0069

same assay, conditions: auxiliary factor: none (no GTSF1)

Sequence | pre-steady-state target cleavage rate
UCCUGGAUGUCGAAGCAUAGAAUUUACUUA | < 0.0001
UCCUGGAUGUCGAACGUAAGUAUUAUAGUUA | < 0.0001
UCCUGGAUGUCGAACGUAAGUAUUUAGUUC [g2:g12:cont:t1C] | < 0.0001

Source: the supplement of paper PMC10338343
